For 14 molecules, growth results are on record in PubChem BioAssay (NCI).

About 83,000 compounds went through this panel and 20% of them were active in at least one assay; those are over-represented in the sample as a whole.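 Results are percent growth after 48 hours of single-concentration exposure. 100 means growth as in untreated cells, lower positive values show inhibition; negative values down to -100 show cell death.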 Values without a mark were called inactive. Calls of active or inactive are those of the source. How the source made its calls: active means growth percent below 10; inactive means the rest.

What all share (assay): NCI-60 one-dose screen, 48 h (100 = growth as untreated, 0 = no growth, -100 = all killed)
Common to all, as to conditions: 10 µM unless noted

In assay [1] the test system is RPMI-8226 leukemia.
Assay [2] has as its system OVCAR-8 ovarian.
Assay [3] has as its system OVCAR-5 ovarian.
Assay [4] has as its system OVCAR-4 ovarian.
The subject of assay [5] is SK-OV-3 ovarian.
The test system of assay [6] is IGROV1 ovarian.
The test system of assay [7] is OVCAR-3 ovarian.
The subject of assay [8] is HS 578T breast.
Assay [9] concerns NCI/ADR-RES ovarian.
The subject of assay [10] is T-47D breast.

In the case of `CCCCCCn1c(=N)n(CC(O)COc2cccc(C)c2)c2ccccc21` (stereo not given), the growth in [1] was -24.8% (active); in assay [2], -67.1% (active); in [3], -7.84% (active); in assay [4], -31.9% (active); in assay [5], 37.3%; in assay [6], -58.1% (active). The growth was 23.3% in assay [7], -5.09% (active) in assay [8], -2.54% (active) in assay [9] and 52.6% in assay [10].
In the case of `O=S1(=O)N(Cc2ccccc2)[C@@H](Cc2ccccc2)C2O[C@H]2[C@H](Cc2ccccc2)N1Cc1ccccc1` (stereo not given in full), the growth in assay [1] is 27.9%; in [2], 52.4%; in assay [3] it was 93.5%; in assay [4], 6.6% (active); in assay [5], 47%; in assay [6], 60.6%. The growth in [7] was 62.8%; in assay [8] it was 98.9%; in assay [9] it was 40%; in [10] it was 32.5%.
Turning to `CCOC(=O)c1sc(-c2ccc(OS(=O)(=O)c3ccccc3[N+](=O)[O-])c(C=O)c2)nc1C`, the growth was 37.2% in assay [1]; 56.5% in [2]; 73.6% in assay [3]; 33% in assay [4]; 117% in assay [5]; 3.88% (active) in assay [6]. Moreover, the growth was 23.5% in assay [7], 96.3% in assay [8], 61.6% in assay [9] and 28.4% in [10].
As for `COc1ccc(C2C3=C(COC3=O)N(CCO)c3cc4c(cc32)CCC4)cc1` (stereo not given), the growth is 86.8% in [1]; 58.4% in assay [2]; 96.2% in [3]; 75.9% in assay [4]; 57.3% in assay [5]; 51.8% in assay [6]. For the same molecule, the growth in assay [7] is 0.832% (active); in [8] it was 69.7%; in [9] it was 65.3%; in [10], 31.5%.
As to `O=c1nc2sc3nc4ccccc4cc3cc-2s1`, the growth in assay [1] was 128%; in assay [2], 112%; in assay [3] it was 120%; in [4], 115%; in assay [5], 108%; in assay [6] it was 127%. Further, the growth in [7] was 140%; in assay [8] it was 79.9%; in assay [9] it was 103%; in assay [10], 119%.
For the molecule `Nc1nc(Nc2cccc(F)c2)nc2ccccc12`, the growth in assay [1] was 0.232% (active); in [2], 55.9%; in assay [3] it was 54.1%; in assay [4], 40.4%; in assay [5], 72.7%; in assay [6], 28%. In addition, the growth was 50.6% in assay [7], 63.9% in [8], 38.1% in assay [9] and 41.5% in assay [10].
As for `CCN1C(=O)N(CC)C2C1NC(=S)N2/N=C/C=C/c1ccccc1OC` (stereo not given), the growth in assay [1] is 16.5%; in [2] it was 14.8%; in assay [3] it was 45.2%; in assay [4] it was 53.5%; in [5], 33.7%; in [6] it was 31.2%. The growth in assay [7] was 16.6%; in [8], 40.3%; in assay [9] it was 6.29% (active); in assay [10], 65.9%.
Consider `COc1cc(C2C3=C(COC3=O)N(CCO)c3cc4c(cc32)OCCO4)cc(OC)c1O` (stereo not given), for which the growth is 32.4% in assay [1]; 27.4% in assay [2]; 87.4% in [3]; 40.3% in assay [4]; 24.5% in [5]; 27.1% in [6]. Further, the growth is -31% (active) in assay [7], 21.9% in assay [8], 82.9% in assay [9] and 33.4% in [10].
For `COc1cc(/C=C/C(=O)N2c3ccccc3CC2C)c(OC)c2c1OCO2` (stereo not given), the growth in assay [1] is 88.6%; in assay [2] it was 96.9%; in [3], 87.1%; in [4] it was 96.6%; in assay [5], 122%; in assay [6] it was 105%. The growth in [7] was 103%; in assay [8] it was 96.2%; in assay [9], 81.5%; in assay [10], 77.2%.
As to `O=C(Nc1ccc(I)cc1F)c1cc(Br)ccc1O`, the growth is -18.9% (active) in assay [1]; 7.13% (active) in assay [2]; 23.7% in assay [3]; 12.4% in assay [4]; -4.76% (active) in assay [5]; 16.3% in assay [6]. Moreover, the growth in assay [7] was 8.04% (active); in [8], -3.47% (active); in assay [9], 7.79% (active); in [10], -9.09% (active).
In the case of `O=C1c2cc(I)ccc2Oc2cc([N+](=O)[O-])ccc2N1c1ccc(Cl)cc1F`, the growth in assay [1] was 87.4%; in assay [2] it was 91%; in [3], 90.5%; in assay [4], 79.4%; in [5], 96.1%; in [6], 72.3%. In addition, the growth in [7] is 100%; in [8], 88.6%; in [9], 89.7%; in assay [10], 82.5%.
With `O=C1c2ccccc2C(=O)c2c1ccc1[nH]c(CCl)nc21`, the growth in [1] is -40.3% (active); in assay [2], 20.1%; in assay [3] it was 70.4%; in assay [4], -20.4% (active); in [5], 37.6%; in [6], 15.2%. The growth in assay [7] was -35.9% (active); in assay [8], 18.2%; in [9] it was 34.5%; in assay [10] it was -21.5% (active).
On to `N[C@@H](CC/[N+]([O-])=N/O)C(=O)O`, for which the growth in assay [1] is 101%; in [2] it was 109%; in [3], 100%; in [4], 105%; in [5], 105%; in assay [6], 93.3%. In addition, the growth in assay [7] is 102%; in [8], 98.4%; in assay [9] it was 103%; in assay [10], 94.4%.
In the case of `COc1cccc(C2=NN3C(C2)c2ccccc2OC3c2ccc(/C=C3\SC(=O)NC3=O)cc2)c1` (stereo not given), the growth in assay [1] is 99.4%; in [2], 94.8%; in assay [3], 108%; in assay [4], 103%; in assay [5] it was 96.8%; in assay [6], 100%. Also, the growth in [7] is 102%; in assay [8], 96.4%; in [9], 111%; in [10], 100%.
